Data taken from PubChem BioAssay AID1159580 (chemical genetic matrix, 2015).
Where “and” joins values, the source holds several entries; their conditions need not be identical. Equal entries are not always repeated. Screen size: about 5,500 compounds; about 2,000 (36%) were called active. Roughly 18% stayed inconclusive and do not appear here. No stated cut-off is given here; in the data, active means normalized growth mostly below about 0.91 (no sharp cut-off); inconclusive means no clear call, values can overlap the other calls; inactive means mostly above about 0.92. This is one part of the list.

Assay: chemical genetic growth profiling, strain panel (AID 1159580);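 further: tested at 20 µM; growth read once vehicle control cultures reached saturation at 30 °C; 1 = growth at the plate median or of vehicle wells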
Settings: S. cerevisiae deletion strains, growth OD

Measured: normalized growth

CC(C)C(=O)Nc1ccc([N+](=O)[O-])c(C(F)(F)F)c1
inactive: locus YAL013W, strain DEP1, stronger effect = lower value 0.995 | locus YAL021C, strain ccr4, stronger effect = lower value 1.03 | locus YAL026C, strain drs2, stronger effect = lower value 1.01 | locus YAL030W, strain snc1, stronger effect = lower value 1.02 | locus YAL040C, strain CLN3, stronger effect = lower value 0.959 | locus YBL061C, strain skt5, stronger effect = lower value 1.02 | locus YBR009C, strain hhf1, stronger effect = lower value 1.03 | locus YBR021W, strain FUR4, stronger effect = lower value 0.929 | locus YBR023C, strain chs3, stronger effect = lower value 1.03 | locus YBR171W, strain sec66, stronger effect = lower value 1.04 | locus YBR229C, strain ROT2, stronger effect = lower value 0.99 | locus YBR231C, strain swc5, stronger effect = lower value 0.994 | locus YBR279W, strain paf1, stronger effect = lower value 1.02 | locus YCL011C, strain gbp2, stronger effect = lower value 1.02 | locus YCL016C, strain dcc1, stronger effect = lower value 1.01 | locus YCL029C, strain bik1, stronger effect = lower value 0.99 | locus YCL061C, strain MRC1 (second series), stronger effect = lower value 0.999 | locus YCL069W, strain vba3, stronger effect = lower value 1.02 | locus YCR088W, strain abp1, stronger effect = lower value 1.01 | locus YDL005C, strain med2, stronger effect = lower value 1.03 | locus YDL035C, strain GPR1, stronger effect = lower value 0.993 | locus YDL040C, strain nat1, stronger effect = lower value 1.02 | locus YDL074C, strain BRE1, stronger effect = lower value 0.946 | locus YDL101C, strain DUN1, stronger effect = lower value 0.993 | locus YDL134C, strain PPH21, stronger effect = lower value 0.991 | locus YDL185W, strain tfp1, stronger effect = lower value 0.98 | locus YDL192W, strain arf1, stronger effect = lower value 0.977 | locus YDR001C, strain nth1, stronger effect = lower value 1.02 | locus YDR069C, strain doa4, stronger effect = lower value 1.02 | locus YDR101C, strain arx1, stronger effect = lower value 0.969 | locus YDR137W, strain rgp1, stronger effect = lower value 0.983 | locus YDR150W, strain NUM1, stronger effect = lower value 0.994 and 0.998 | locus YDR159W, strain sac3, stronger effect = lower value 1.03 | locus YDR162C, strain NBP2, stronger effect = lower value 0.982 | locus YDR195W, strain ref2 1.07 | locus YDR297W, strain sur2, stronger effect = lower value 1.01 | locus YDR318W, strain mcm21, stronger effect = lower value 0.964 | locus YDR334W, strain swr1, stronger effect = lower value 1.01 | locus YDR335W, strain msn5, stronger effect = lower value 1.03 | locus YDR363W, strain ESC2, stronger effect = lower value 1.05 | locus YDR388W, stronger effect = lower value 0.961 | locus YDR392W, strain spt3, stronger effect = lower value 0.999 | locus YDR502C, strain sam2, stronger effect = lower value 0.96 | locus YEL003W, strain gim4, stronger effect = lower value 1.02 | locus YEL037C, strain rad23, stronger effect = lower value 1.02 | locus YEL061C, strain CIN8 (second series), stronger effect = lower value 1.01 | locus YEL061C, strain CIN8, stronger effect = lower value 0.993 | locus YER002W, strain NOP16, stronger effect = lower value 0.972 | locus YER015W, strain faa2, stronger effect = lower value 1.02 | locus YER016W, strain bim1, stronger effect = lower value 1.01 | locus YER110C, stronger effect = lower value 0.979 | locus YER111C, strain swi4, stronger effect = lower value 1.03 | locus YER155C, strain BEM2 (second series), stronger effect = lower value 0.993 | locus YER155C, strain BEM2, stronger effect = lower value 0.985 | locus YER167W, strain BCK2, stronger effect = lower value 0.969 | locus YFR010W, strain ubp6, stronger effect = lower value 1.04 | locus YGL078C, strain dbp3, stronger effect = lower value 0.984 | locus YGL086W, strain mad1, stronger effect = lower value 0.984 | locus YGL167C, strain pmr1, stronger effect = lower value 1.03 | locus YGL173C, strain kem1, stronger effect = lower value 1.03 | locus YGL227W, strain vid30, stronger effect = lower value 1.03 | locus YGL240W, strain doc1, stronger effect = lower value 1.01 | locus YGL248W, strain PDE1, stronger effect = lower value 0.988 | locus YGL253W, strain hxk2, stronger effect = lower value 1.02 | locus YGR078C, strain PAC10, stronger effect = lower value 0.992 and 0.982 | locus YGR135W, strain pre9, stronger effect = lower value 0.968 | locus YGR229C, strain SMI1, stronger effect = lower value 0.978 | locus YGR252W, strain gcn5, stronger effect = lower value 0.916 | locus YHR013C, strain ard1, stronger effect = lower value 0.995 | locus YHR027C, strain rpn1, stronger effect = lower value 1.04 | locus YHR030C, strain SLT2, stronger effect = lower value 0.994 and 0.977 | locus YHR079C, strain IRE1 (second series), stronger effect = lower value 0.975 | locus YHR079C, strain IRE1, stronger effect = lower value 0.964 | locus YHR094C, strain hxt1, stronger effect = lower value 0.98 | locus YHR129C, strain ARP1, stronger effect = lower value 0.981 | locus YHR142W, strain chs7, stronger effect = lower value 1.03 | locus YHR200W, strain rpn10, stronger effect = lower value 0.963 | locus YIL066C, strain RNR3, stronger effect = lower value 0.986 | locus YIL073C, strain SPO22, stronger effect = lower value 0.98 | locus YIL125W, strain kgd1, stronger effect = lower value 0.983 | locus YIR030C, strain dcg1, stronger effect = lower value 0.973 | locus YJL092W, strain hpr5, stronger effect = lower value 1.03 | locus YJL095W, strain BCK1 (second series), stronger effect = lower value 1.01 | locus YJL095W, strain BCK1, stronger effect = lower value 0.958 and 0.976 | locus YJL115W, strain asf1, stronger effect = lower value 1.03 | locus YJL129C, strain trk1, stronger effect = lower value 1.04 | locus YJL134W, strain LCB3, stronger effect = lower value 0.986 | locus YJL154C, strain vps35, stronger effect = lower value 1.02 | locus YJL164C, strain tpk1, stronger effect = lower value 1.02 | locus YJL166W, strain qcr8, stronger effect = lower value 1.02 | locus YJL168C, strain set2, stronger effect = lower value 0.977 | locus YJL187C, strain SWE1 (second series), stronger effect = lower value 0.988 | locus YJR043C, strain POL32, stronger effect = lower value 0.967 | locus YJR066W, strain TOR1, stronger effect = lower value 0.92 | locus YJR075W, strain HOC1, stronger effect = lower value 0.98
